The values that follow come from PubChem BioAssay (NCATS).

In test [1] the target is Cytochrome P450 3A4 (Homo sapiens) (UniProt P08684). Kind of test: Cytochrome P450 family 3 subfamily A member 4 (CYP3A4) small molecule antagonists: luciferase qHTS assay (AID 1645841). Note: nearly all actives have a fitted effect of over 45% in size. An outline of the steps: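 P450-Glo CYP3A4 enzyme with proluciferin substrate was preincubated with DMSO-dissolved compounds for 10 min at room temperature. NADPH regeneration solution started a 1 h reaction. Detection reagent stopped it, and luminescence was read after 20 min.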
Chain of Cytochrome P450 3A4 (Homo sapiens) (P08684 whole entry, looked up): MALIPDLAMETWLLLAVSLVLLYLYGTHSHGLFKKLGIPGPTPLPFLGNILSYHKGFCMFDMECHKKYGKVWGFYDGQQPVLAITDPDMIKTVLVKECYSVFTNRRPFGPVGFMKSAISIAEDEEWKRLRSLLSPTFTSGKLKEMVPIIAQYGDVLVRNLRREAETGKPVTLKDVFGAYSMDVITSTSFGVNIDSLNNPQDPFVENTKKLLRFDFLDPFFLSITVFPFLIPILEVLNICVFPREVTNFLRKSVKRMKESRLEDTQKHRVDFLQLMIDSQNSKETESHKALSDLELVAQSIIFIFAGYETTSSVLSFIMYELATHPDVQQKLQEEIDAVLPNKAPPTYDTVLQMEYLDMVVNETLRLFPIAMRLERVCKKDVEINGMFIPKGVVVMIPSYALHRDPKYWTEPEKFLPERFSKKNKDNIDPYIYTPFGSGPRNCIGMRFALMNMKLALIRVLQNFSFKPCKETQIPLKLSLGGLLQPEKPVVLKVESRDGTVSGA

Test [2] concerns the target N-terminal Xaa-Pro-Lys N-methyltransferase 1 (Homo sapiens) (UniProt Q9BV86). Put plainly: Confirmatory qHTS for Inhibitors of N-terminal methyltransferase 1 (NTMT1): MTaseGlo Assay (AID 1645874; active = well fitted curve in the direction sought with a large enough effect; an effect the other way counts as inactive or inconclusive; note: nearly all actives have a fitted effect of over 65% in size; note: potency is the fitted concentration of half-maximal effect;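 for activity change, negative = inhibition: luminescence from SAH made as NTMT1 methylates SPKRIA peptide using SAM; series mostly up to about 100 µM; 0% = DMSO control and -100% = no-enzyme control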). An outline of the steps: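 Enzyme mix (125 nM NTMT1, 100 uM SAM) + compound, 15 min RT; + 1 uM SPKRIA, 30 min RT, dark; MTase-Glo reagent 30 min, detection solution 30 min; luminescence. % inhibition vs no-enzyme/DMSO controls, 4-parameter Hill fit.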
(Quantitative high-throughput screening tests each substance at several concentrations.)

Test [3] can be described thus: A High-Content qHTS Against Drug Library for the Identification of Small Molecules that Inhibit DYT1 Early Onset Primary Dystonia-Associated Cell Pathology (AID 1645839; calls by dose curve; note: series mostly up to about 46 µM). An outline of the steps:
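Induced EGFP-delE TorsinA cells are imaged after 48 h of compound treatment. Punctate fusion-protein distribution gives the %pathology value, while nuclei counts flag toxicity. Wild-type EGFP-hTOR1A cells define the normal pattern.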

The target in test [4] is Cytochrome P450 2D6 (Homo sapiens) (UniProt P10635). Put plainly: Cytochrome P450 family 2 subfamily D member 6 (CYP2D6) small molecule antagonists: luciferase biochemical (cell-free) qHTS assay (AID 1645840). For activity change, negative = inhibition: series mostly up to about 57 µM; % is set by controls: 0 for no effect and ±100 for the full control effect. Note: nearly all actives have a fitted effect of over 55% in size. Note: potency is the fitted concentration of half-maximal effect. The essentials: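 P450-Glo CYP2D6 system: proluciferin substrate converted by enzyme to luciferin, read by luminescence proportional to activity. Enzyme-substrate mix with compound 10 min at room temperature, then NADPH regeneration 1 h before detection reagent.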
Chain of Cytochrome P450 2D6 (Homo sapiens) (P10635 whole entry, looked up): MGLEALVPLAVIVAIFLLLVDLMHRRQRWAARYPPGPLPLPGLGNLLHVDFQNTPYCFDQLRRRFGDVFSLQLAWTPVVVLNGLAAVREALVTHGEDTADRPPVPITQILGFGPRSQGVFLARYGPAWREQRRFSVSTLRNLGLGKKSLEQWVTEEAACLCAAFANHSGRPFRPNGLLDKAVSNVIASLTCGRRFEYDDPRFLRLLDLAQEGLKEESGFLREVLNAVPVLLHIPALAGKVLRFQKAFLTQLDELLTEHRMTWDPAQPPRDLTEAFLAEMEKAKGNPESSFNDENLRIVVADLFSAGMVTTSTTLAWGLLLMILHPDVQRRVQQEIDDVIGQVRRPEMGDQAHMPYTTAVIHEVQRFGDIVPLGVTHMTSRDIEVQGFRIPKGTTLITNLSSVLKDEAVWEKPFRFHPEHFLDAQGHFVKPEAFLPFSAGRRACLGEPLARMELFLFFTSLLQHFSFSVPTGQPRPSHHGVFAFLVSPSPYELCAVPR

Test [5] addresses Cytochrome P450 2C9 (Homo sapiens) (UniProt P11712). Kind of test: Cytochrome P450 family 2 subfamily C member 9 (CYP2C9) small molecule antagonists: luciferase biochemical (cell-free) qHTS assay (AID 1645842). Note: series mostly up to about 57 µM; % is set by controls: 0 for no effect and ±100 for the full control effect; nearly all actives have a fitted effect of over 55% in size. An outline of the steps: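 P450-Glo CYP2C9 system: proluciferin substrate with enzyme in mix containing 0.4% BSA, 10 min at room temperature, then NADPH regeneration solution added and incubated 1 h at 37C. Detection reagent stopped reaction; luminescence read after 20 min as RLU.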

Test [6] can be described thus: Primary qHTS for inhibitors of nuclear receptor binding SET domain protein 2 (NSD2) in an isogenic RCH-ACV NSD2 p.E1099K mutant (9B) (AID 1645876; active = well fitted curve in the direction sought with a large enough effect; an effect the other way counts as inactive or inconclusive; note: nearly all actives have a fitted effect of over 70% in size).
Test [7] can be described thus: Primary qHTS for inhibitors of nuclear receptor binding SET domain protein 2 (NSD2) in an RCH-ACV wild type WT cells (2C) (AID 1645877; active = well fitted curve in the direction sought with a large enough effect; an effect the other way counts as inactive or inconclusive; note: nearly all actives have a fitted effect of over 70% in size; note: potency is the fitted concentration of half-maximal effect).

SMILES strings stand for the structures. Results filed as inconclusive are left out. A number with no mark means an inactive call. Activity calls are given as the source filed them. Unless noted, calls come from the whole dose curve; as a rule, active = well fitted curve in the direction sought with a large enough effect in the repeat runs; inconclusive = weak or mixed curves; inactive = no such curve, though single readings can be large; an effect the other way counts as inactive or inconclusive.

Chain of Cytochrome P450 2C9 (Homo sapiens) (P11712 whole entry, looked up): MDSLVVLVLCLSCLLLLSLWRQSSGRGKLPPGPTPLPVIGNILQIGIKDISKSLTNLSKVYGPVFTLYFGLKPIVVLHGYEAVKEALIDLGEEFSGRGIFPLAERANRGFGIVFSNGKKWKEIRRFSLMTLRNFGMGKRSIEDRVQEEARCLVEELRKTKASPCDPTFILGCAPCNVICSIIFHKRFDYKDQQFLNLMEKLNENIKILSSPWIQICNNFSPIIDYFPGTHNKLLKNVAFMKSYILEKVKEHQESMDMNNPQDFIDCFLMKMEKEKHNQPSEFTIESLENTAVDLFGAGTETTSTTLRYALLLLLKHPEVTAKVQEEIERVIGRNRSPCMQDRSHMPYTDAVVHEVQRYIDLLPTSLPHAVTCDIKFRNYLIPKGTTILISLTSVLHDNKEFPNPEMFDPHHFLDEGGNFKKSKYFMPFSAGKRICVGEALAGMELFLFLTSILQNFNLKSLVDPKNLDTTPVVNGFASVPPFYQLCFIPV
Chain of N-terminal Xaa-Pro-Lys N-methyltransferase 1 (Homo sapiens) (Q9BV86 whole entry, looked up): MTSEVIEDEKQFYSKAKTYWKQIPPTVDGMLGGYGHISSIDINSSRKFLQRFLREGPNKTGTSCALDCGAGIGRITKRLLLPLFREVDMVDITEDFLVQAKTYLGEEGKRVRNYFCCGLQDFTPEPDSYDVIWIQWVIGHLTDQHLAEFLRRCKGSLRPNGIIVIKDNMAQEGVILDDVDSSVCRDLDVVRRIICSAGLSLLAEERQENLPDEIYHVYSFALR

Regarding `CNC(=O)CN(CCN(CCN(CC(=O)[O-])CC(=O)NC)CC(=O)[O-])CC(=O)[O-].O.[Gd+3]`, the result in test [1] was inactive.

For the compound `CN1CCC[C@@H]1c1cccnc1`, in test [1], the result was inactive.

`C[C@]12CC[C@@H]3c4ccc(O)cc4CC[C@H]3[C@@H]1C[C@@H](O)[C@@H]2O`: in test [2], the Potency entry is “inactive”.

Turning to `Cc1c(C)n(Cc2ccccc2)c2ccc(C(=O)OCCN(C)C)cc12`, the Potency in test [2] is 5.78 µM (active).

In the case of `CN=C(NC#N)Nc1ccc(C2=NNC(=O)CC2C)cc1` (centres undefined), the Potency result in test [3], in test [4], in test [5], in test [6] and in test [7] was “inactive” each time.

As to `Nc1ccc(/C=C/c2ccc(N)cc2S(=O)(=O)O)c(S(=O)(=O)O)c1`, the % pathology change, negative = correction in test [3] is 12.8% [at 0.369 µM]. Further, the activity change, negative = inhibition in test [4] was 18.7% [at 0.91 µM]; in test [5] it was 13.7% [at 0.91 µM]. Moreover, the outcome in test [6] and in test [7] was “inactive [at 0.588 µM]” throughout.

Turning to `CCCCCCCCCCCCCCCCCC(=O)OCC(O)CO` (centres undefined), the Potency entry in test [3], in test [4], in test [5], in test [6] and in test [7] was “inactive” each time.

As to `NC(CS)C(=O)O` (centres undefined), the Potency entry in test [3], in test [4], in test [5], in test [6] and in test [7] was “inactive” each time.

On to `Cc1ccc(C(=O)C(C)CN2CCCCC2)cc1` (centres undefined), for which the Potency result in test [3], in test [5] and in test [6] was “inactive” in each case. For the same compound, the values for the Potency in test [4] and in test [7] were 1.74 µM (active) and 21.1 µM (active), respectively.

Take `NC[C@H]1O[C@H](O[C@H]2[C@H](O)[C@@H](O[C@H]3O[C@H](CO)[C@@H](O)[C@H](N)[C@H]3O)[C@H](N)C[C@@H]2N)[C@H](N)[C@@H](O)[C@@H]1O`: the Potency entry in test [3], in test [4], in test [5], in test [6] and in test [7] was “inactive” in each case.

With `CC[N+](CC)(CCNC(=O)C(=O)NCC[N+](CC)(CC)Cc1ccccc1Cl)Cc1ccccc1Cl`, the Potency result in test [3], in test [5], in test [6] and in test [7] was “inactive” throughout. Also, the Potency in test [4] is 15.5 µM (active).
